For 57 compounds, survival results are on record in PubChem BioAssay AID463173 (ICCB-Longwood Screening Facility, Harvard Medical School, 2010).

Hit rate of the full screen: of about 52,000 compounds, about 4,300 (8.3%) were called active. The entries come from a sample that favours actives as a whole. A number with no mark means an inactive call. No stated cut-off is given here; in the data, active means survival mostly below about 52% (no sharp cut-off); inactive means mostly above about 56%.

The assay deals with DeltatarO mutant. Briefly: S. aureus survival, RN4220 and DeltatarO strains – OD600, teichoic acid synthesis inhibitors, primary screen (AID 463173). The settings on record: S. aureus RN4220 wild type/DeltatarO growth, OD600, 18 h, stronger effect = lower value, screened at 18.75 µg/mL (by protocol).
For `COC(=O)c1ccccc1NC(=O)Cn1c(=O)n(CCC(=O)NCc2ccccc2OC)c(=O)c2ccccc21`, the survival is 82%. Take `Cc1cc2nn(-c3ccc(F)cc3)nc2cc1NC(=O)c1ccc(OC(C)C)cc1`: the survival was 64%.

For the compound `O=C1Nc2ccccc2C1=Nc1ccc(Br)cc1`, the survival is 74%. On to `Cc1ccc(CCNC(=O)c2ccc3c(c2)N(Cc2ccccc2F)C(=O)c2ccccc2S3=O)cc1` (configuration not stated), for which the survival is 69%. Turning to `COC(=O)c1sc(N)c(C#N)c1C`, the survival was 74%. Turning to `Cc1ccc(-n2ncc3c(=O)n(Cc4ccccc4C)cnc32)cc1C`, the survival was 127%. For `CCOC(=O)c1ccccc1NC(=O)c1cnc(N2CCOCC2)c2ccccc12`, the survival is 90%.

With `CCc1cccc(NC(=O)C(Cc2ccccc2)NS(=O)(=O)c2cccs2)c1` (configuration not stated), the survival was 44% (active). In the case of `CCCCc1ccc(NC(=O)CSc2nc3ccccc3nc2N2CCOCC2)cc1`, the survival was 30% (active). For `CCOc1ccc(NC(=O)CSc2ncc(S(=O)(=O)c3ccc(F)c(C)c3)c(=O)[nH]2)cc1`, the survival was 58%. For `CNS(=O)(=O)c1cn(CC(=O)N2CCN(c3ccc(OC)cc3)CC2)cc1S(=O)(=O)NC` the value was 69%; for `CN(Cc1ccccc1)C(=O)CSc1c2c(nc3ccc(Cl)cc13)CCCC2`, 0% (active).

Take `O=c1cc(Nc2cccc(Br)c2)[nH]c(=O)[nH]1`: the survival was 68%. Turning to `COc1cc(NC(=O)Cn2c(=O)n(Cc3ccco3)c(=O)c3oc4ccccc4c32)cc(OC)c1`, the survival was 38% (active). Regarding `O=C(O)c1ccc2oc(=O)n(Cc3ccccc3)c2c1`, the survival was 94%. `O=c1c2sc3ccccc3c2n(Cc2cccc(C(F)(F)F)c2)c(=O)n1Cc1ccccc1`: the survival is 67%. Consider `O=C(NC1CCCC1)c1ccc(CSc2nc3cccnc3n2Cc2ccccc2)cc1`, for which the survival is 95%.

For `COc1ccccc1N1CCN(C(=O)c2cc(-c3ccc(F)cc3)on2)CC1`, the survival was 46%. For `COc1ccc(NC(=O)c2sc3nc4c(cc3c2N)CN(Cc2ccccc2)CC4)cc1` the value was 96%; for `Cn1nnnc1SCCCNCc1cc(Cl)ccc1OCc1ccccc1`, 72%; for `O=C(NC1CC(=O)N(c2cccc(F)c2)C1)c1ccc(Br)o1` (configuration not stated), 101%.

In the case of `CCc1nnc2c3ccccc3nc(N3CCN(c4cc(Cl)ccc4C)CC3)n12`, the survival was 104%.

For the compound `O=C(NCc1ccc(Cl)cc1)c1cc2ccc3cccnc3c2[nH]1`, the survival was 58%. For `COc1ccc(/C=C\c2onc(C)c2S(=O)(=O)N2CCC(C(=O)Nc3cccc(OC)c3)CC2)cc1` the value was 97%. For `CSc1ccc(CCNC(=O)CCCn2nc(C)c3sc4ccccc4c3c2=O)cc1` the value was 76%; for `FC(F)(F)c1cc(-c2ccccc2)nc2cc(-c3ccc(Br)cc3)nn12`, 42% (active).

For `CCOc1ccc(C(=O)Nc2ccc3oc(-c4cccc5ccccc45)nc3c2)cc1`, the survival is 60% (active). For `CC(CCc1ccccc1)NC(=O)CSc1n[nH]c(-c2ccc(F)cc2)n1` (configuration not stated) the value was 126%; for `Cc1cccc(NC(=O)C2CCCN(S(=O)(=O)c3c(C)noc3/C=C/N(C)C)C2)c1C` (configuration not stated), 84%. For `CCCN(C(=O)c1cc2c(=O)[nH]c3ccc(C)cc3c2s1)c1ccc(CC)cc1` the value was 64%; for `COc1ccc(CNC(=O)CSc2nc3cc4c(cc3cc2C#N)OCCO4)cc1`, 96%. Regarding `On1ccc2c(Br)cncc21`, the survival is 94%.

Consider `CSc1nnc(NC(=O)c2cc(=O)c3cc(C)c(C)cc3o2)s1`, for which the survival was 52%. Regarding `Cc1ccccc1N1CCN(S(=O)(=O)c2nnc(NC(=O)c3ccccc3)s2)CC1`, the survival was 26% (active). For `Cn1cc(C(=O)NCCc2ccccc2)c(=O)c2cc(S(=O)(=O)N3CCCCCC3)ccc21` the value was 68%; for `COc1ccccc1CNC(=O)C1CCN(c2nc3ccc(Cl)cc3[nH]2)CC1`, 25% (active); for `CCCCNC(=O)CCCn1c(=O)c2ccccc2n(Cc2c(C)cc(C)cc2C)c1=O`, 90%. `CCOC(=O)c1cc(-c2ccc(F)cc2)n(CC(=O)NC2CCCCCC2)c1C`: the survival was 76%. As to `CCOC(=O)c1c(C)oc2ncnc(Nc3ccc(OCC)cc3)c12`, the survival is 89%.

Take `CCCSc1ncc(Cl)c(C(=O)NCc2ccc(C)cc2)n1`: the survival is 57%. With `CCOCCc1nn2c(=O)cc(COC(=O)c3ccc4c(c3)OCO4)nc2s1`, the survival is 128%. With `COCCNc1oc(-c2ccc(COc3ccc(OC)cc3)o2)nc1C#N`, the survival was 79%.

Turning to `COc1ccc(C(=O)c2oc3ccccc3c2NC(=O)c2cc(=O)c3ccc(C)cc3o2)cc1Cl`, the survival was 44% (active). For `COc1ccc(S(=O)(=O)N(C)Cc2nc(-c3cccc(C)c3)no2)cc1` the value was 51%; for `O=C(Nc1ccc2nn(-c3ccccc3)nc2c1)c1ccccc1`, 97%. For `COC(=O)c1cc(-c2ccc(Cl)cc2)c2c(=O)[nH]c(=O)n(C)c2n1` the value was 92%; for `CCCN(CCC)CC(O)Cn1cc(/C=C/C(=O)c2ccc(C)cc2)c2ccccc21` (configuration not stated), -2% (active). For `CC(C)CC(=O)N1c2nc(C(C)C)nn2C2(CCCCC2)[C@@H]2CCCC[C@@H]21` the value was 79%; for `COc1cccc2c1Oc1ncccc1N(c1ccc(C(=O)NCc3ccccc3C)s1)C2`, 84%; for `Cc1nn2c(C)c(C(=O)NCc3cccc(Br)c3)cnc2c1-c1ccccc1`, 66%. Regarding `Cc1cc(C)cc(NC(=O)CCCn2nc(C)c3c(C)n(-c4ccccc4)nc3c2=O)c1`, the survival is 80%. Take `OCc1cnc(SCc2ccc(F)cc2)n1Cc1ccc(F)cc1`: the survival is 88%.

For the compound `CN1CCc2nc3sc(C(=O)Nc4cccc(C#N)c4)c(N)c3cc2C1`, the survival is 54% (active). As for `COC(=O)CC1Oc2ccc(C)cc2-n2cc(-c3ccc(F)cc3)nc21` (configuration not stated), the survival was 56% (active). Take `COc1ccc(N2CCN(C(=O)Cn3c(-c4cccs4)cc4ccccc43)CC2)cc1`: the survival was 80%. Regarding `O=C(NCCc1csc(-c2ccc(Cl)cc2)n1)c1cccs1`, the survival is 89%. Consider `COc1ccc(-c2cc(=O)oc3c4c(ccc23)OCN(Cc2ccccc2)C4)cc1`, for which the survival was 82%.
